The record followed here is the antibiotic and cytotoxicity screens of Wong et al. (2023).

The campaign covered roughly 39,000 compounds. About 3,300 (8.5%) were called active. The full list was thinned out, with actives kept by preference.

This experiment has as its system HepG2. The experiment can be described thus: cytotoxicity call (relative viability < 0.9). To be noted: 10 µM.
In the case of `COc1ccccc1S(=O)(=O)N(C)C[C@H]1Oc2cc(C#CCC(C)C)ccc2S(=O)(=O)N([C@H](C)CO)C[C@@H]1C`, the cytotoxicity call was “inactive”.
On to `C[C@@H]1CCCCO[C@@H](CN(C)C(=O)C2CCCCC2)[C@@H](C)CN([C@@H](C)CO)C(=O)c2cc(NS(=O)(=O)c3ccc(Cl)cc3)ccc2O1`, for which the cytotoxicity call is “inactive”.
Regarding `CC(C)NC(=O)N(C)C[C@@H]1Oc2ccc(NS(=O)(=O)c3cn(C)cn3)cc2C(=O)N([C@@H](C)CO)C[C@H]1C`, the cytotoxicity call was “inactive”.
As to `CCc1nc2ccc(C(=O)NCc3ccc(OC)cc3)cn2c1N(CC)Cc1cccc(Br)c1`, the cytotoxicity call was “inactive”.
The entry for `COCC(=O)N1C[C@H](C)[C@@H](OC)CN(C)C(=O)c2cc(NC(=O)Nc3ccccc3)ccc2OC[C@H]1C` is “inactive”; for `C[C@@H]1CN([C@H](C)CO)C(=O)Cc2cc(NC(=O)NC3CCCCC3)ccc2O[C@@H]1CN(C)C(=O)Nc1ccc(C(F)(F)F)cc1` it is “inactive”.
As for `CCOc1ccc(S(=O)(=O)[O-])c2cccnc12.[Na+]`, the entry is “inactive”.
The entry for `C[C@H](CO)N1C[C@H](C)[C@@H](CN(C)Cc2ccc3c(c2)OCO3)OCCCC[C@H](C)Oc2ccc(NC(=O)c3ccccc3)cc2C1=O` is “inactive”.
As for `Cc1ccc(S(=O)(=O)Nc2ccc3c(c2)C(=O)N([C@@H](C)CO)C[C@H](C)[C@@H](CN(C)S(=O)(=O)c2ccc(Cl)cc2)OCCCC[C@@H](C)O3)cc1`, the cytotoxicity call is “inactive”.
As for `C[C@H](CO)N1C[C@H](C)[C@@H](CN(C)C(=O)Nc2ccc(N3CCN(C)CC3)cc2)OCc2cnnn2CCCC1=O`, the entry is “inactive”; as for `C[C@@H]1CN([C@H](C)CO)C(=O)c2cc(NC(=O)Cn3cnnn3)ccc2O[C@H]1CN(C)Cc1ccc(Cl)c(Cl)c1`, “inactive”; as for `C[C@@H]1CN([C@H](C)CO)C(=O)c2cc(NS(=O)(=O)c3ccc(Cl)cc3)ccc2O[C@@H](C)CCCCO[C@H]1CN(C)S(=O)(=O)c1cccs1`, “inactive”.
The entry for `C[C@@H]1CN([C@@H](C)CO)C(=O)c2cc(NC(=O)c3ccncc3)ccc2O[C@@H]1CN(C)Cc1ccc(-c2ccccc2)cc1` is “inactive”; for `COc1ccc(S(=O)(=O)N(C)C[C@@H]2OCCCC[C@@H](C)Oc3ccc(NC(=O)C4CCCCC4)cc3C(=O)N([C@@H](C)CO)C[C@@H]2C)cc1` it is “inactive”; for `O=c1[nH]nc(Br)c(=O)[nH]1` it is “inactive”.
`C[C@@H]1CN([C@@H](C)CO)S(=O)(=O)c2ccc(C#CC3CC3)cc2O[C@H]1CN(C)C(=O)C1CCCCC1`: the cytotoxicity call was “inactive”.
As for `Cc1ccc(S(=O)(=O)N(C)C[C@@H]2Oc3ncc(C#Cc4cccc(F)c4)cc3C(=O)N([C@H](C)CO)C[C@@H]2C)cc1`, the cytotoxicity call is “active”.
The entry for `Cc1ccc(S(=O)(=O)Nc2ccc3c(c2)C(=O)N([C@@H](C)CO)C[C@H](C)[C@H](CN(C)C(=O)CCC(F)(F)F)OCCCC[C@H](C)O3)cc1` is “inactive”; for `Nc1ncnc2c1CCC2` it is “inactive”; for `C[C@@H]1CN([C@@H](C)CO)C(=O)c2cc(NC(=O)Nc3ccc(C(F)(F)F)cc3)ccc2O[C@@H]1CN(C)S(=O)(=O)c1ccc(Cl)cc1` it is “active”.
As for `COc1ccc(S(=O)(=O)N(C)C[C@@H]2OCCCC[C@@H](C)Oc3ccc(NC(=O)C4CCCCC4)cc3C(=O)N([C@H](C)CO)C[C@H]2C)cc1`, the entry is “active”.
As for `C[C@H]1CN([C@@H](C)CO)C(=O)c2cc(C#Cc3ccncc3)cnc2O[C@@H]1CN(C)S(=O)(=O)c1ccccc1F`, the entry is “active”; as for `C[C@H](CO)N1C[C@H](C)[C@H](CN(C)C(=O)c2cccnc2)Oc2cc(C#CC3(O)CCCC3)ccc2S1(=O)=O`, “inactive”.
As for `C[C@@H]1CN([C@@H](C)CO)C(=O)Cc2cc(NC(=O)Nc3ccc(C(F)(F)F)cc3)ccc2O[C@H]1CN(C)S(=O)(=O)c1ccc(Cl)cc1`, the cytotoxicity call is “inactive”.
On to `C[C@@H]1CCCCO[C@H](CN(C)Cc2ccc(Cl)c(Cl)c2)[C@H](C)CN([C@@H](C)CO)C(=O)c2cc(NC(=O)Cc3ccccc3)ccc2O1`, for which the cytotoxicity call was “inactive”.
As for `Cc1ccc(S(=O)(=O)N(C)C[C@H]2Oc3c(NS(=O)(=O)c4cccs4)cccc3C(=O)N([C@H](C)CO)C[C@H]2C)cc1`, the entry is “inactive”; as for `Cc1ccc(S(=O)(=O)Nc2ccc3c(c2)C(=O)N([C@@H](C)CO)C[C@H](C)[C@H](CN(C)Cc2ccc(C(F)(F)F)cc2)O3)cc1`, “inactive”; as for `Cc1oc(C(C)(C)C)cc1C(=O)Nc1ccc(C(C)C)cc1`, “inactive”.
The entry for `C[C@H]1CCCCO[C@H](CN(C)C(=O)Nc2ccc(F)cc2)[C@@H](C)CN([C@@H](C)CO)C(=O)c2cc(NS(=O)(=O)c3ccc(F)cc3)ccc2O1` is “active”; for `C[C@@H]1CN([C@H](C)CO)C(=O)c2cc(NS(=O)(=O)c3cccs3)ccc2O[C@@H](C)CCCCO[C@@H]1CN(C)Cc1ccc(C(=O)O)cc1` it is “inactive”.
As for `CCS(=O)(=O)N1C[C@]2(CCN(CC2)C(=O)c2cccnc2)c2c(n(c3cc(ccc23)OC)C)[C@H]1CO`, the entry is “inactive”.
Consider `C=CCC[C@@H](Cc1ccc(F)cc1)C(=O)OC[C@H]1CCCN1C(=O)[C@H](CC=C)CC(=O)N(CCO)Cc1ccccc1`, for which the cytotoxicity call is “inactive”.
The entry for `Cc1noc(C)c1NC(=O)N(C)C[C@@H]1Oc2ccc(NS(=O)(=O)c3cn(C)cn3)cc2CC(=O)N([C@@H](C)CO)C[C@@H]1C` is “inactive”.
As for `CC(C)NC(=O)Nc1ccc2c(c1)CC(=O)N([C@@H](C)CO)C[C@@H](C)[C@@H](CN(C)C(=O)Nc1ccc3c(c1)OCO3)O2`, the entry is “inactive”; as for `Cc1ccc(S(=O)(=O)Nc2ccc3c(c2)C(=O)N([C@H](C)CO)C[C@H](C)[C@H](CN(C)C(=O)Nc2ccc(C(F)(F)F)cc2)OCCCC[C@@H](C)O3)cc1`, “inactive”; as for `C[C@@H]1CN([C@@H](C)CO)C(=O)c2cc(NC(=O)Cc3ccccc3)ccc2O[C@@H](C)CCCCO[C@@H]1CN(C)Cc1ccc(C(F)(F)F)cc1`, “inactive”.
As for `COc1ccc(NC(=O)N(C)C[C@H]2OCCCC[C@@H](C)Oc3ccc(NS(=O)(=O)c4ccc(F)cc4)cc3C(=O)N([C@@H](C)CO)C[C@@H]2C)cc1`, the entry is “inactive”; as for `C[C@@H]1CN([C@@H](C)CO)C(=O)Cc2cc(NS(=O)(=O)c3ccc(F)cc3)ccc2O[C@@H]1CN(C)S(=O)(=O)c1cn(C)cn1`, “inactive”.
On to `CO[C@H]1CN(C)C(=O)c2ccc(NC(=O)c3ccc(F)cc3)cc2OC[C@H](C)N(C(=O)CN(C)C)C[C@@H]1C`, for which the cytotoxicity call is “inactive”.
The entry for `NC(=O)N[C@@H]1CC(=O)N(c2ccccc2)C1` is “inactive”; for `C[C@H]1CCCCO[C@H](CN(C)S(=O)(=O)c2ccc(Cl)cc2)[C@@H](C)CN([C@@H](C)CO)C(=O)c2cc(NC(=O)c3ccccc3)ccc2O1` it is “active”.
The entry for `Cc1ccc(S(=O)(=O)N(C)C[C@@H]2Oc3c(NC(=O)c4ccncc4)cccc3C(=O)N([C@H](C)CO)C[C@H]2C)cc1` is “inactive”; for `C[C@@H]1CCCCO[C@@H](CN(C)Cc2ccc(Cl)c(Cl)c2)[C@@H](C)CN([C@H](C)CO)C(=O)c2cc(NS(=O)(=O)c3ccccc3)ccc2O1` it is “active”; for `CCOC(=O)[C@@](C)(N)Cc1ccc(O)c(O)c1` it is “inactive”.
